Our source for the outcome and AC50 values is PubChem BioAssay (EPA / NIEHS).

What all share (conditions): mRNA level, 48 h; actives raise or lower the signal
Read-out in assay [1]: Cytochrome P450 (CYP24A1), CYP24A1 (gene 1591)
As to the kind of experiment: LTEA_HepaRG_CYP24A1: Life Technologies and Expression Analysis (LTEA) Assay for Cytochrome P450 (CYP24A1) using HepaRG (AID 2283478). A digest of the protocol:
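HepaRG, 48 h chemical exposure, 8-pt half-log CRC from 100 uM, 0.5% DMSO vehicle, duplicates. Endpoint: CYP24A1 mRNA by Fluidigm TaqMan qRT-PCR, normalized ACTB/GAPDH/POLR2A; gain/loss fit vs DMSO.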

Read-out in assay [2]: Cytochrome P450 (CYP1A2), CYP1A2 (gene 1544)
Briefly: LTEA_HepaRG_CYP1A2: Life Technologies and Expression Analysis (LTEA) Assay for Cytochrome P450 (CYP1A2) using HepaRG (AID 2283479). A digest of the protocol: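 CYP1A2 transcript induction or loss, quantified by Fluidigm qRT-PCR against three housekeeping genes, was fitted bidirectionally against 0.5% DMSO controls. Human HepaRG cells received eight half-log concentrations from 100 uM over 48 h.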

Read-out in assay [3]: cysteine-aspartic acid protease (CASP8), CASP8 (gene 841)
Briefly: LTEA_HepaRG_CASP8: Life Technologies and Expression Analysis (LTEA) Assay for cysteine-aspartic acid protease (CASP8) using HepaRG (AID 2283480). A digest of the protocol: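 HepaRG, 48 h exposure, duplicate wells; 8 conc, half-log from 100 uM, 0.5% DMSO. Serum-free induction medium. CASP8 mRNA by TaqMan qRT-PCR, norm. ACTB/GAPDH/POLR2A; gain/loss fitted vs DMSO.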

Read-out in assay [4]: Cytochrome P450 (CYP2B6), CYP2B6 (gene 1555)
Briefly: LTEA_HepaRG_CYP2B6: Life Technologies and Expression Analysis (LTEA) Assay for Cytochrome P450 (CYP2B6) using HepaRG (AID 2283481). A digest of the protocol: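 HepaRG cells plated 48 h, switched to serum-free induction medium, then dosed 48 h (8 points, half-log from 100 uM, 0.5% DMSO). RNA isolated; CYP2B6 expression measured by qRT-PCR; gain or loss fitted relative to DMSO.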

Read-out in assay [5]: Cytochrome P450 2C19 (Homo sapiens) (UniProt P33261)
As to the kind of experiment: LTEA_HepaRG_CYP2C19: Life Technologies and Expression Analysis (LTEA) Assay for CYP2C19 using HepaRG (AID 2283482). A digest of the protocol:
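Transcript levels of CYP2C19 were quantified by qRT-PCR after HepaRG cells were treated for 48 hours with test chemicals up to 100 uM (eight half-log concentrations, 0.5% DMSO vehicle). Gain or loss of signal was fitted relative to DMSO.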

Read-out in assay [6]: CYP2C8 (gene 1558)
Briefly: LTEA_HepaRG_CYP2C8: Life Technologies and Expression Analysis (LTEA) Assay for CYP2C8 using HepaRG (AID 2283483). A digest of the protocol: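 CYP2C8 mRNA induction or loss, by qRT-PCR normalized to ACTB/GAPDH/POLR2A, is read in HepaRG cells after 48 h treatment. Concentrations run from 100 uM down in half-log dilutions, with 0.5% DMSO as vehicle and baseline.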

Read-out in assay [7]: CYP2C9 (gene 1559)
As to the kind of experiment: LTEA_HepaRG_CYP2C9: Life Technologies and Expression Analysis (LTEA) Assay for CYP2C9 using HepaRG (AID 2283484). The gist of the method:
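Cells plated 48 h, switched to serum-free induction medium, then treated in duplicate for 48 h at eight concentrations (max 100 uM, 0.5% DMSO). RNA then analysed by qRT-PCR for CYP2C9; curves fitted in both directions relative to DMSO.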

Read-out in assay [8]: CYP2E1 (gene 1571)
Briefly: LTEA_HepaRG_CYP2E1: Life Technologies and Expression Analysis (LTEA) Assay for CYP2E1 using HepaRG (AID 2283485). The gist of the method:
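HepaRG cells, plated 48 h, then exposed 48 h in serum-free induction medium to eight half-log concentrations from 100 uM in 0.5% DMSO, duplicate. CYP2E1 mRNA by qRT-PCR, normalized to ACTB/GAPDH/POLR2A; bidirectional fit versus DMSO.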

Read-out in assay [9]: CYP4A11 (gene 1579)
Briefly: LTEA_HepaRG_CYP4A11: Life Technologies and Expression Analysis (LTEA) Assay for CYP4A11 using HepaRG (AID 2283486). The gist of the method:
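HepaRG, 48 h chem exposure, 8 conc (100 uM top, half-log), 0.5% DMSO vehicle; qRT-PCR readout, housekeeping-gene normalized; bidirectional curve fit vs DMSO baseline.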

Read-out in assay [10]: DNA damage-inducible transcript 3 (DDIT3), DDIT3 (gene 1649)
Briefly: LTEA_HepaRG_DDIT3: Life Technologies and Expression Analysis (LTEA) Assay for DNA damage-inducible transcript 3 (DDIT3) using HepaRG (AID 2283488). The gist of the method:
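HepaRG cells, 48 h after plating, exposed 48 h in serum-free induction medium to 8 half-log concentrations up to 100 uM in 0.5% DMSO, in duplicate. DDIT3 mRNA measured by TaqMan qRT-PCR, normalized to ACTB, GAPDH and POLR2A. Fitted bidirectionally against DMSO.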

Read-out in assay [11]: Pro-epidermal growth factor (Homo sapiens) (UniProt P01133)
Briefly: LTEA_HepaRG_EGF: Life Technologies and Expression Analysis (LTEA) Assay for Epidermal growth factor (EGF) using HepaRG (AID 2283489). The gist of the method:
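HepaRG, 48 h dosing, 100 uM top, half-log x8, 0.5% DMSO. Readout: TaqMan qRT-PCR (Fluidigm array), housekeeping-normalized. Gain or loss of signal fit vs DMSO.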

Read-out in assay [12]: Early growth response protein 1 (EGR1) transcription factor, EGR1 (gene 1958)
Briefly: LTEA_HepaRG_EGR1: Life Technologies and Expression Analysis (LTEA) Assay for Early growth response protein 1 (EGR1) transcription factor using HepaRG (AID 2283490). The gist of the method: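 Read-out is EGR1 mRNA level by qRT-PCR, normalized to three housekeeping genes and analysed for gain or loss of signal against 0.5% DMSO. Source cells: human HepaRG, treated 48 h at up to 100 uM in half-log dilutions.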

Read-out in assay [13]: Ezrin (EZR), EZR (gene 7430)
As to the kind of experiment: LTEA_HepaRG_EZR: Life Technologies and Expression Analysis (LTEA) Assay for Ezrin (EZR) using HepaRG (AID 2283491). The gist of the method:
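Gain or loss of EZR mRNA is scored relative to 0.5% DMSO in human HepaRG cultures treated 48 h with test chemicals in duplicate, eight half-log concentrations from 100 uM.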

Read-out in assay [14]: Cytochrome P450 3A7 (Homo sapiens) (UniProt P24462)
As to the kind of experiment: LTEA_HepaRG_CYP3A7: Life Technologies and Expression Analysis (LTEA) Assay for CYP3A7 using HepaRG (AID 2283492). A digest of the protocol: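 Human HepaRG liver cells, 48 h post-plating, switched to serum-free induction medium and exposed in duplicate for 48 h. Dosing: 100 uM top, half-log dilutions, 8 points, 0.5% DMSO vehicle. Read-out: CYP3A7 mRNA, gain or loss fitted against DMSO baseline.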

Read-out in assay [15]: CYP3A5 (gene 1577)
Briefly: LTEA_HepaRG_CYP3A5: Life Technologies and Expression Analysis (LTEA) Assay for CYP3A5 using HepaRG (AID 2283493). The gist of the method:
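HepaRG cells, plated 48 h then in serum-free induction medium, dosed in duplicate for 48 h with eight half-log concentrations up to 100 uM in 0.5% DMSO. Gene mRNA by Fluidigm TaqMan qRT-PCR, normalized to ACTB, GAPDH, POLR2A.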

Read-out in assay [16]: Fatty Acid-Binding Protein 1 (FABP1), FABP1 (gene 2168)
Briefly: LTEA_HepaRG_FABP1: Life Technologies and Expression Analysis (LTEA) Assay for Fatty Acid-Binding Protein 1 (FABP1) using HepaRG (AID 2283494). The gist of the method: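 HepaRG, 48 h post-plating switched to serum-free induction medium, then dosed 48 h (duplicate, 8 pts, ≤100 uM, 0.5% DMSO). RNA → Fluidigm TaqMan qRT-PCR, FABP1 normed to ACTB/GAPDH/POLR2A. Bidirectional curve fit vs DMSO.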

Read-out in assay [17]: Cytochrome P450 4A22 (Homo sapiens) (UniProt Q5TCH4)
Briefly: LTEA_HepaRG_CYP4A22: Life Technologies and Expression Analysis (LTEA) Assay for Cytochrome P450 4A22 (CYP4A22) using HepaRG (AID 2283495). The gist of the method:
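Readout is CYP4A22 transcript induction or loss, quantified by qRT-PCR and normalized to ACTB, GAPDH and POLR2A. Human HepaRG cells receive test chemicals for 48 h at eight half-log concentrations from 100 uM in 0.5% DMSO.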

Read-out in assay [18]: Cytochrome P450 7A1 (Homo sapiens) (UniProt P22680)
Briefly: LTEA_HepaRG_CYP7A1: Life Technologies and Expression Analysis (LTEA) Assay for Cytochrome P450 7A1 (CYP7A1) using HepaRG (AID 2283496). The gist of the method:
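HepaRG cells plated 48 h, then switched to serum-free induction medium and exposed in duplicate for 48 h to 8-point half-log series from 100 uM in 0.5% DMSO. CYP7A1 mRNA by qRT-PCR (TaqMan), normalized to ACTB/GAPDH/POLR2A; bidirectional fit versus DMSO.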

Read-out in assay [19]: Glutathione S-Transferase (GSTA2), GSTA2 (gene 2939)
Briefly: LTEA_HepaRG_GSTA2: Life Technologies and Expression Analysis (LTEA) Assay for Glutathione S-Transferase (GSTA2) using HepaRG (AID 2283497). The gist of the method: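 HepaRG, 48 h dosing, 8-pt half-log CRC from 100 uM, 0.5% DMSO vehicle, n=2; RNA → Fluidigm TaqMan qRT-PCR; GSTA2 vs ACTB/GAPDH/POLR2A; gain/loss fit vs DMSO.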

Read-out in assay [20]: Cytochrome P450 3A4 (Homo sapiens) (UniProt P08684)
Briefly: LTEA_HepaRG_CYP3A4: Life Technologies and Expression Analysis (LTEA) Assay for CYP3A4 using HepaRG (AID 2283487). A digest of the protocol: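 In a human hepatic line (HepaRG), duplicate wells were treated 48 h with up to 100 uM chemical in half-log dilutions. Endpoint: CYP3A4 mRNA induction or loss relative to 0.5% DMSO vehicle, by qRT-PCR.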

Active and inactive are the calls of the source. Rule for the calls: active = hit-call score of the fitted dose curve at least 0.9, where 1 is the maximum; inactive = score below 0.9.

Sequence of Cytochrome P450 2C19 (Homo sapiens) (P33261 whole entry, looked up): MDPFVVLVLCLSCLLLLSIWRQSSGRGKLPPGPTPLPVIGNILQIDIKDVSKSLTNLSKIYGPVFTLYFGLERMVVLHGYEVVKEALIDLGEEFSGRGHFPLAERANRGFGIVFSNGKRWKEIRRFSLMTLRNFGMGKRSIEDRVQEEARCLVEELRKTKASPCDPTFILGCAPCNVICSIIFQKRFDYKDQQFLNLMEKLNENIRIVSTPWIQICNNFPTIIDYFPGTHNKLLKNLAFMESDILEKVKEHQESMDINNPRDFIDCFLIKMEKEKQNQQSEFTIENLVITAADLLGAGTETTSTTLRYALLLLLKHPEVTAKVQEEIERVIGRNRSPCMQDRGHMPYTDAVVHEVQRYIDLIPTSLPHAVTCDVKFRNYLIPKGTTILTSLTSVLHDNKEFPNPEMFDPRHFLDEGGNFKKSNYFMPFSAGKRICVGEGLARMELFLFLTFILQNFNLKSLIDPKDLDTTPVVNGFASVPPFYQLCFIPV
Sequence of Cytochrome P450 3A7 (Homo sapiens) (P24462 whole entry, looked up): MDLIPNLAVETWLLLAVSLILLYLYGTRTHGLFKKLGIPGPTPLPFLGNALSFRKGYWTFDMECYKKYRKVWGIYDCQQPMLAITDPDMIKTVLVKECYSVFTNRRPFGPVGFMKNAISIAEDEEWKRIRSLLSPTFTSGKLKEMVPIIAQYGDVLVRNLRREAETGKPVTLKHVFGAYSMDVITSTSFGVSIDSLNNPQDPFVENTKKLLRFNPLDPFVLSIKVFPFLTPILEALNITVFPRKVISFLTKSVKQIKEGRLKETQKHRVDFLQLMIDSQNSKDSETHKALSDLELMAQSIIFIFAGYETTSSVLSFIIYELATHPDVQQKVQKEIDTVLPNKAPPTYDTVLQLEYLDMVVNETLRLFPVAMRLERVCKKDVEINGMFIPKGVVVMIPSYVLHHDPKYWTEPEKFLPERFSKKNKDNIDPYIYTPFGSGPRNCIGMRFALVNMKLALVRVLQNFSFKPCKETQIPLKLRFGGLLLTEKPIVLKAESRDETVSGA
Sequence of Cytochrome P450 3A4 (Homo sapiens) (P08684 whole entry, looked up): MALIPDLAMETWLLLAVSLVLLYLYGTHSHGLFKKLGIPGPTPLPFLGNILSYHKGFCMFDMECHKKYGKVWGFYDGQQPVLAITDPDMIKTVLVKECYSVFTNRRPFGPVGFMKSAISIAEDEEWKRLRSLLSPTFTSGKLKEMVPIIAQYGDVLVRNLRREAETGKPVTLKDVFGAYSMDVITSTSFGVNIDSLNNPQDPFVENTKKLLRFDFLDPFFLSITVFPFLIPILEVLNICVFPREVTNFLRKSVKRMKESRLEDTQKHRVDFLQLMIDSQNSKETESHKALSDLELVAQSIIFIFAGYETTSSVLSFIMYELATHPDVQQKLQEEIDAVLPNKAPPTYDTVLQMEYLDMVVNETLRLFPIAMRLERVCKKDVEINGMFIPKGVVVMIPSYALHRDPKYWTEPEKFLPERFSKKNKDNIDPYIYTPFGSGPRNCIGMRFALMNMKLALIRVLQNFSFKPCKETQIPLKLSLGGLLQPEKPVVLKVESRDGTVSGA

On to `O=C(O)c1cccc(C[C@@H]2COc3ccc(OCc4nc5cc(F)ccc5s4)cc3[C@@H]2O)c1`, for which the call in assay [1], in assay [2], in assay [3], in assay [10], in assay [11] and in [12] was inactive. Besides, the outcome in assay [13], in assay [15] and in assay [19] was inactive. The AC50 is 92 µM (active) in assay [4]; 83.9 µM (active) in assay [5]; 84.2 µM (active) in [6]; 81.6 µM (active) in assay [7]; 71.7 µM (active) in [8]; 85.9 µM (active) in assay [9]. Moreover, the AC50 in [14] was 82.2 µM (active); in assay [16], 79.3 µM (active); in [17], 90.8 µM (active); in assay [18], 77.6 µM (active).

In the case of `CNC(C)=O`, the call in assay [1], in [2], in assay [3], in [4], in [5] and in assay [6] was inactive. Moreover, the outcome in assay [7], in assay [8], in [9], in [20], in assay [11] and in [12] was inactive. In addition, the result in [13], in assay [14], in [15], in assay [16], in assay [18] and in [19] was inactive.

Turning to `CCCCOC(=O)c1ccccc1`, the outcome in [1], in assay [2], in assay [3], in [5], in [6] and in assay [7] was inactive. The call in assay [8], in [9], in assay [20], in assay [11], in assay [12] and in assay [13] was inactive. Also, the molecule was called inactive in [14], in [15], in assay [18] and in [19]. Also, the values for the concentration at half-maximal activity (AC50) in assay [4] and in [16] were 50 µM (active) and 12.1 µM (active), respectively.
